Growth data for eleven compounds are collected here from PubChem BioAssay (NCI).

Compounds without any hit were thinned out: in the full panel of roughly 83,000, 20% have a hit.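 Cells were grown in 96-well plates and exposed to the test compound at a single concentration for 48 hours; results are reported as percent growth, with values below 10 considered active.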 Active and inactive are the calls of the source.

Assay in all cases: NCI-60 one-dose screen, 48 h (100 = growth as untreated, 0 = no growth, -100 = all killed)
What all share (conditions): 10 µM

Assay [1] deals with HCT-15 colon.
Assay [2] relates to HT29 colon.
Assay [3] relates to SNB-75 CNS.
Assay [4] has as its system SNB-19 CNS.
For assay [5], the system named is PC-3 prostate.
Assay [6] relates to SK-MEL-5 melanoma.
Assay [7] has as its system UACC-62 melanoma.
In assay [8] the test system is SK-MEL-28 melanoma.
In assay [9] the test system is SK-MEL-2 melanoma.
In assay [10] the test system is EKVX NSCLC.
Assay [11] relates to SN12C renal.
The test system of assay [12] is UO-31 renal.
For assay [13], the system named is TK-10 renal.
The subject of assay [14] is ACHN renal.
The subject of assay [15] is CAKI-1 renal.
Assay [16] concerns A498 renal.
Assay [17] concerns CCRF-CEM leukemia.
The test system of assay [18] is MOLT-4 leukemia.
Assay [19] relates to LOX IMVI melanoma.

Take `O=C(N=Nc1c(O)[nH]c2ccc(Br)cc12)c1ccc2nc(-c3ccccc3)[nH]c2c1`: the growth in assay [1] is 63.2% (inactive); in assay [2], -41.1% (active); in assay [3] it was -46.7% (active); in [4], -47.8% (active); in [5], -84.5% (active); in assay [6], -58.9% (active). The growth in assay [7] was -96% (active); in assay [8], -98.4% (active); in [9], -89.7% (active); in assay [10] it was -4.61% (active); in assay [11], -94.4% (active); in [12] it was 27.3% (inactive). Moreover, the growth was -25.5% (active) in assay [13]; -47.3% (active) in assay [14]; 16.8% (inactive) in assay [15]; -55.3% (active) in assay [16]; -16% (active) in [17]; -29% (active) in assay [18].

`CN1CCN(Cc2ccc(NC(=O)c3cncc(C#Cc4cnc5ccc(N[C@H]6CCOC6)nn45)c3)cc2C(F)(F)F)CC1`: the growth in assay [1] is -84.3% (active); in assay [2] it was -33.2% (active); in assay [3] it was -98% (active); in [4] it was -98.8% (active); in [5], -20.7% (active); in assay [6], -100% (active). Besides, the growth in assay [7] is -93.3% (active); in [19] it was -99.1% (active); in [8], -92.8% (active); in assay [9], -94.3% (active); in assay [10], -99.4% (active); in assay [11] it was -93.1% (active). The growth is -95.6% (active) in assay [12]; -69.8% (active) in assay [13]; -100% (active) in assay [14]; -96.7% (active) in assay [15]; -94.7% (active) in assay [16]; -2.23% (active) in assay [17]. For the same compound, the growth in assay [18] was -9.84% (active).

On to `COc1cccc(-c2ccc(/C=N/NC(=O)c3[nH]c4ccc(Br)cc4c3-c3ccccc3)o2)c1`, for which the growth in [1] was 1.34% (active); in assay [2], -9.03% (active); in [3] it was 31% (inactive); in assay [4], 40.3% (inactive); in assay [5] it was 20.2% (inactive); in assay [6], -0.615% (active). Also, the growth in assay [7] is 28.8% (inactive); in assay [19] it was 12.3% (inactive); in assay [8] it was 42.5% (inactive); in assay [9] it was 19.2% (inactive); in assay [10], 50.1% (inactive); in assay [11] it was 5.67% (active). The growth in assay [12] is 39.2% (inactive); in assay [13], 70.4% (inactive); in [14], 22.3% (inactive); in assay [15] it was 26% (inactive); in assay [16], 72.5% (inactive); in assay [17], -5.45% (active). For the same compound, the growth in [18] is 1.31% (active).

Turning to `C=C1CCC2C3(C)COC(c4ccccc4F)OC3CCC2(C)C1C/C=C1/C(=O)OCC1O` (configuration not stated), the growth in [1] was -20% (active); in assay [2] it was -14.6% (active); in [3] it was -58.3% (active); in assay [4], -93.4% (active); in assay [5], -17.5% (active); in assay [6], -91.1% (active). Besides, the growth is -7.01% (active) in [7]; -66.1% (active) in [8]; -59.2% (active) in assay [9]; -51.6% (active) in assay [10]; -40.9% (active) in assay [11]; -96.5% (active) in assay [12]. Further, the growth is -67.1% (active) in assay [13]; -99.4% (active) in [14]; -40.7% (active) in [15]; 101% (inactive) in assay [16]; 15.1% (inactive) in [17]; 9.47% (active) in assay [18].

On to `COc1ccc(C=CC(=O)c2ccc(-n3c(C)nc4c(cnn4-c4ccccc4)c3=O)cc2)cc1`, for which the growth is 53.5% (inactive) in assay [1]; 71.5% (inactive) in assay [2]; 98.1% (inactive) in [3]; 81.8% (inactive) in [4]; 65.1% (inactive) in assay [5]; 27.7% (inactive) in assay [6]. For the same compound, the growth in [7] is 50% (inactive); in assay [19] it was 43.9% (inactive); in assay [8], 90.4% (inactive); in assay [9], 70.6% (inactive); in assay [10], 42.9% (inactive); in assay [11], 81.6% (inactive). Further, the growth in [13] was 86.8% (inactive); in assay [14], 71% (inactive); in assay [15] it was 75% (inactive); in assay [16], 104% (inactive); in [17], 46.4% (inactive); in assay [18], 44.7% (inactive).

Consider `CC1(C)CC[C@]2(C(=O)NCCCNCCCCNCCCN)CC[C@]3(C)C(=CC[C@@H]4[C@@]5(C)Cc6c([nH]c7ccccc67)C(C)(C)[C@@H]5CC[C@]43C)[C@H]2C1`, for which the growth in [1] is 85% (inactive); in [2], 92.4% (inactive); in assay [3], 101% (inactive); in assay [4], 57.9% (inactive); in assay [5], 65.8% (inactive); in assay [6], 81.5% (inactive). In addition, the growth is 116% (inactive) in assay [7]; 102% (inactive) in [8]; 101% (inactive) in assay [9]; 90.7% (inactive) in assay [10]; 91.4% (inactive) in [11]; 71% (inactive) in assay [12]. The growth in assay [13] is 96.9% (inactive); in [14] it was 93.9% (inactive); in assay [15], 78% (inactive); in assay [16], 147% (inactive); in assay [17], 64.4% (inactive).

For the compound `Nc1nc(Nc2ccc(Cl)cc2)n(Cc2cccc(Br)c2)n1`, the growth in assay [1] is -52.7% (active); in assay [2], 11.4% (inactive); in assay [3], -23.9% (active); in assay [4], -12.3% (active); in [5] it was 0.572% (active); in assay [6], -100% (active). Moreover, the growth was -82.3% (active) in [7]; -84.6% (active) in [19]; -61.1% (active) in [8]; -74.7% (active) in [9]; -4.06% (active) in [10]; -28.5% (active) in assay [11]. Also, the growth was -7.87% (active) in [12]; -3.35% (active) in assay [13]; 1.49% (active) in assay [14]; 3.07% (active) in assay [15]; -49% (active) in assay [16]; 4.65% (active) in assay [17]. Further, the growth in assay [18] was 8.42% (active).

Take `O=C(c1ccc(Cl)cc1)C1[C@H](c2ccc(Br)cc2)[C@@H](c2ccccc2)NC12C(=O)Nc1ccc(Br)cc12` (some centres not stated): the growth in [1] is -91.6% (active); in [2] it was -54.5% (active); in assay [3], 0.834% (active); in assay [4], -51% (active); in assay [5] it was -23.5% (active); in assay [6], -60.3% (active). The growth was -83.9% (active) in [7]; -93.8% (active) in assay [8]; -93.4% (active) in assay [9]; -61.1% (active) in [10]; -97.1% (active) in assay [11]; -75.7% (active) in assay [12]. For the same compound, the growth in assay [13] was -78.7% (active); in assay [14], -39.6% (active); in assay [15], -93.9% (active); in assay [16] it was -17.1% (active); in [17] it was -7.91% (active); in [18] it was -33% (active).

Take `CCOP(=O)(OCC)O[C@H]1CC[C@]2(C)[C@H]3CC[C@@H]4[C@@H]([C@](C)(O)CCC=C(C)C)CC[C@@]4(C)[C@]3(C)CC[C@H]2C1(C)C`: the growth in assay [1] is 10.7% (inactive); in assay [2], -50.2% (active); in [3], 51.4% (inactive); in assay [4], 45.4% (inactive); in assay [5], 19.8% (inactive); in assay [6], -84.2% (active). Moreover, the growth in assay [7] is 43.5% (inactive); in assay [19], -100% (active); in assay [8] it was 48.8% (inactive); in assay [9] it was 17.1% (inactive); in assay [10], 28.2% (inactive); in [11] it was -51.7% (active). The growth in [12] is 24.8% (inactive); in assay [13], 36.6% (inactive); in assay [14], 28% (inactive); in [15], 25.2% (inactive); in assay [16], 52.5% (inactive); in assay [17], -21.2% (active). Besides, the growth in assay [18] was -15.5% (active).

As for `O=C1N/C(=N\c2nccs2)S/C1=C\c1cccs1`, the growth in assay [1] was 17.4% (inactive); in assay [2], 39.6% (inactive); in assay [3] it was 69.6% (inactive); in assay [4], 30.6% (inactive); in [5], 41.3% (inactive); in assay [6], -76.9% (active). The growth was -18.9% (active) in [7]; 8.62% (active) in [19]; 14.6% (inactive) in [8]; 40.7% (inactive) in [9]; 19% (inactive) in assay [10]; 45.8% (inactive) in assay [11]. Further, the growth in assay [12] is 20.8% (inactive); in [13] it was 55.2% (inactive); in assay [14] it was 17.1% (inactive); in assay [15], 20.2% (inactive); in assay [16] it was 73.2% (inactive); in assay [17], 19.1% (inactive). Moreover, the growth in [18] was 17% (inactive).

With `CC(=O)Nc1ccc(-c2cn(-c3cccc(C(=O)Nc4ccc(Cl)c(C(F)(F)F)c4)c3)nn2)cn1`, the growth was -57.8% (active) in assay [1]; -50.3% (active) in assay [2]; 88% (inactive) in assay [3]; -35.3% (active) in assay [4]; 1.58% (active) in [5]; -62.4% (active) in assay [7]. In addition, the growth was -90.8% (active) in [19]; -80.6% (active) in assay [8]; -38.3% (active) in assay [9]; -30.2% (active) in assay [10]; -48.4% (active) in assay [11]; -56% (active) in [12]. Moreover, the growth in assay [13] was -18% (active); in assay [14] it was -52.5% (active); in assay [15] it was -27.8% (active); in assay [16], -63.1% (active); in [17], 30% (inactive); in [18] it was 7.02% (active).
